In PubChem BioAssay (NCATS):
Inconclusive results are not listed. The source made the active and inactive calls. Calls come from the whole dose curve.

assay: Cell Viability - HepG2 (AID 433); settings: qHTS;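 note: cells exposed to compound for 40 hours; potency for ATP loss meaning cytotoxicity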
Outline: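 Read-out is luciferase-based quantitation of cellular ATP as a measure of viable HepG2 cells after 40 h treatment at 37 °C. Signal decrease is scaled between DMSO-only and 100 uM tamoxifen controls, with AC50 fitted by the Hill equation.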
Potency is the fitted concentration of half-maximal effect.

**Q.** Which Potency does the source give for `O=C(O)Cc1cccc2ccccc12` here?
**A.** The Potency was > 92 µM (inactive).

**Q.** For `O=c1cc(-c2ccc(O)cc2)oc2cc(O)cc(O)c12`, which Potency is on record?
**A.** The Potency was > 92 µM (inactive).

**Q.** With `CCn1cc(C(=O)O)c(=O)c2ccc(C)nc21` as the molecule, how does the Potency read?
**A.** The Potency was > 92 µM (inactive).

**Q.** Which Potency does the source give for `CC(=O)O[C@]1(C(C)=O)CC[C@H]2[C@@H]3C=C(Cl)C4=CC(=O)[C@@H]5C[C@@H]5[C@]4(C)[C@H]3CC[C@@]21C` here?
**A.** Its Potency is > 92 µM (inactive).

**Q.** Which Potency does the source give for `O=c1[nH]cnc2c1ncn2[C@H]1CC[C@@H](CO)O1` here?
**A.** The Potency was > 92 µM (inactive).

**Q.** For `O=c1c(O)c(-c2ccc(O)cc2)oc2cc(O)cc(O)c12`, which Potency is on record?
**A.** The Potency was > 92 µM (inactive).

**Q.** With `CC1=C(/C=C/C(C)=C/C=C/C(C)=C/C(=O)Nc2ccc(O)cc2)C(C)(C)CCC1` as the molecule, how does the Potency read?
**A.** The Potency was 34.9 µM (active).

**Q.** For `CN(C)CCC(c1ccccc1)c1ccccn1` (stereo not drawn), which Potency is on record?
**A.** The Potency was > 92 µM (inactive).
